Shiga inhibitor = Shiga toxin inhibition | inhibition, % at 38.7 µM | hit rate 9.2% among 290,000 | Vero cells, Shiga toxin protein synthesis inhibition reporter; in the data active = inhibition mostly above about 28%, no sharp cut-off; inactive = mostly below about 43%; note: 0% is about no effect
Sm TGR inh = S. mansoni TGR enzyme inhibition | purified TGR, DTNB reduction, TNB absorbance 405 nm | AID 485364 | Potency, µM (top dose mostly 114 µM), without a hit: at the top dose activity change, negative = inhibition, usual class: inhibitors | Q962Y6 | hit rate 3% among 360,000; note: potency is the fitted concentration of half-maximal effect; % is set by controls: 0 for no effect and ±100 for the full control effect; nearly all actives have a fitted effect of over 60% in size
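Kinetic colorimetric format: TGR-catalysed, NADPH-driven DTNB reduction monitored via TNB absorbance. Enzyme dispensed at 20 nM; compound exposure 15 min at room temperature before reaction start.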
Tb PYK inh = T. brucei pyruvate kinase inhibition; Q57TT1; TbPYK enzyme, Kinase-Glo Plus ATP luminescence, 45 min; Potency, µM (series often up to 76.8 µM), for the others: at the highest dose activity, negative = inhibition, most hits filed as inhibitors; hit rate 0.12% among 410,000; note: potency is the fitted concentration of half-maximal effect; % is set by controls: 0 for no effect and ±100 for the full control effect; nearly all actives have a fitted effect of over 50% in size
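Enzyme and substrate buffer are dispensed first and compound is pin-transferred. ADP at 130 uM final then starts the reaction, which runs 45 min at room temperature. Detection reagent is added for 10 min before luminescence is imaged.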
LmPK inhibitor = LmPK (Leishmania mexicana) enzyme inhibition. purified LmPK, Kinase-Glo ATP luminescence, 1 h. Potency, µM (titrated, usually from 57.5 µM), for inactives: at the highest dose activity change, negative = inhibition, usual class: inhibitors. Q27686. hit rate 0.37% among 290,000. AID 1721; note: potency is the fitted concentration of half-maximal effect; % is set by controls: 0 for no effect and ±100 for the full control effect
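ATP generated from ADP (0.1 mM) and PEP (0.5 mM) by 0.1 nM LmPK over 1 h at room temperature (pH 7.2 imidazole buffer) was detected by coupled luciferase luminescence. Values were normalized to uninhibited and no-enzyme wells.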
FBPA Giardia inh = Giardia lamblia aldolase inhibition; purified Giardia FBPA; AID 2451; hit rate 0.71% among 290,000; Potency, µM (top dose mostly 59.6 µM), inactives show at the top dose activity, negative = inhibition, most hits filed as inhibitors; note: potency is the fitted concentration of half-maximal effect; % is set by controls: 0 for no effect and ±100 for the full control effect; nearly all actives have a fitted effect of over 55% in size
Target sequence (A8B2U2 whole entry, looked up): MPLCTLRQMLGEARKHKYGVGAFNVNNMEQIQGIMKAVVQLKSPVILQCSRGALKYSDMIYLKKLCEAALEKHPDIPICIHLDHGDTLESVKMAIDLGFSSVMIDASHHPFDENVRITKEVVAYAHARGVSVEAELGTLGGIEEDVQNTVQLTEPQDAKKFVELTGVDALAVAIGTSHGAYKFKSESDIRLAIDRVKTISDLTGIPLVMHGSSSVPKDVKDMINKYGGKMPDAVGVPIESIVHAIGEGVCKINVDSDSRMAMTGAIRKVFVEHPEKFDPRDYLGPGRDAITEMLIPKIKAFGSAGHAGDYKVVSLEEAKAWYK
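40 nM FBPA preincubated 10 min at RT with compound (up to 57.5 uM final), then substrate plus GAPDH/TPI/NAD/arsenate coupling and diaphorase/resazurin added. Fluorescence read after 20 min at RT, 525/598 nm.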
CHX counter = counter-screen for Shiga toxin inhibitors: cycloheximide protein synthesis inhibition. cell reporter, cycloheximide protein synthesis inhibition counterscreen. max response, %. hit rate 12% among 300,000. AID 2314; in the data active = max response mostly above about 13%, no sharp cut-off; inactive = mostly below about 14%; note: read at 38.3 µM for the half of the compounds with a filed dose; 0% is about no effect
Active calls of the source: *; ? = inconclusive; / = not tested or not shown; [ ] = dose if it differs, or a comment. Shown is part of a subset that was picked to be rich in hits. Unless noted, calls come from the whole dose curve; as a rule, active = well fitted curve in the direction sought with a large enough effect; inconclusive = small, poorly fitted or top-dose-only effect, or another doubt; inactive = no such curve, though single readings can be large; an effect the other way counts as inactive or inconclusive.

SMILES | Shiga inhibitor | Sm TGR inh | Tb PYK inh | LmPK inhibitor | FBPA Giardia inh | CHX counter
O=C1C=CC(=O)N1 | / | 0.89µM* | -24% | / | / | /
Cc1noc(C)c1COC(=O)c1csc2c1CCC(C)C2 (centres undefined) | / | 0% | -4% | / | / | /
COc1ccc(NC(=O)CCC(=O)c2cccs2)cc1Cl | 11 | -11% | 4% | 4% | 5% | 9.5*
CCC(=O)N1CCc2cc(S(=O)(=O)NCCC(=O)NCc3ccc(C)cc3)ccc21 | / | 4% | -5% | / | / | /
O=C(O)Cc1sc(Nc2cccc3ccccc23)nc1-c1ccccc1 | / | ? | -2% | / | / | /
COC(=O)Cc1nc(NC(=O)c2cccs2)sc1C | 54* | 6% | 9% | 0% | 22% | 35*
COCCn1c(=O)c(-c2cc(F)cc(F)c2)nc2cnc(Nc3cccc(OC)c3)nc21 | / | / | 2% | / | -5% | /
COc1ccc(/C=N/NC(=O)Nc2nonc2N)cc1 | 75* | 6% | -5% | 5% | 1% | 48*
CN(C)c1nc(-c2ccccc2)ns1 | 130* | 3% | 1% | 3% | 4% | 33*
CCOc1ccc(C(=O)NC(=S)Nc2ccccn2)cc1[N+](=O)[O-] | 31 | -1% | -1% | -11% | ? | 15*
O=C(Cn1cc(C(=O)c2cccs2)c2ccccc21)Nc1ccc(Br)cc1 | / | -7% | -8% | / | / | /
Cc1ccc(NC(=O)c2cnccn2)c(Br)c1 | / | -24% | 2% | 10% | 10% | 26*
N#C/C(=C\c1cccnc1)c1ccccn1 | 25 | -12% | -9% | -2% | 4% | 11*
Cc1ccnc(NC(=O)Cn2c(=O)oc3ccccc32)c1 | 60* | 2% | -5% | 4% | / | 20*
COc1ccc(C(=O)CSc2nncn2C)cc1 | 19 | -5% | -7% | 0% | -8% | 3
COc1ccc(NC(=S)c2ccccc2)cc1 | 71* | -2% | -12% | -1% | -6% | 53*
c1cncc(Nc2nc(-c3cccnc3)cs2)c1 | 21 | 0% | 3% | 3% | 5% | 12
COC(=O)COc1ccc(NC(=O)C2CCCO2)cc1 (centres undefined) | 16 | 7% | -5% | -6% | 4% | 6
COc1ccc(CCNC(=O)c2cccc(-n3cnc4cccnc43)c2C)cc1OC | / | -4% | -12%[15.4 µM] | / | / | /
COC(=O)c1c(N2C(=O)CC(Sc3ncccc3C(=O)O)C2=O)sc(C)c1C (centres undefined) | -10 | 20µM* | -13% | 1% | 15% | -1
O=C1CC(c2nnc(Cc3ccc(F)cc3)o2)CN1c1ccccc1 (centres undefined) | / | 3% | -2% | / | / | /
Cc1cccc(C)c1Nc1nc2ccccc2o1 | -4 | 3% | 0% | 1% | 0% | -4
CCN(CC)C(=O)Cn1cc(/C=C2\C(=O)NC(=O)N(c3ccccc3F)C2=O)c2ccccc21 | 33 | ? | -4% | 0% | 26% | 8.5*
Oc1ccccc1Nc1nc2ccccc2n2nnnc12 | / | 5% | 4% | / | / | /
COc1ccc(-c2csc(C)n2)cc1 | 56* | -2% | -3% | -23% | 0% | 31*
SMILES | Shiga inhibitor | Sm TGR inh | Tb PYK inh | LmPK inhibitor | FBPA Giardia inh | CHX counter
Clc1ccccc1Nc1nnc(-c2ccncc2)s1 | 28* | 1% | ? | 4.5µM* | 0% | 41*
O=C(O)c1ccc(NS(=O)(=O)c2ccc(Cl)c(Cl)c2)cc1O | -12 | -5% | -4% | 18% | ? | -2
Cc1cc(C)c([N+](=O)[O-])cc1NC(=O)CCSc1ccccc1Cl | 14 | 3% | 0% | 2% | 1% | -1
CCOc1ccc(N=c2scc(-c3ccccc3)n2CCO)cc1 | 43 | 11% | -17% | 2% | -5% | 29*
CCCCC/C=C\C/C=C\C=C\[C@@H](O)C/C=C\CCCC(=O)O | / | / | / | / | 4% | /
O=C1C(Cl)=C(NCCc2ccccc2)C(=O)N1CCc1ccccc1 | 9 | -3% | 9% | 4% | 7% | 6
CCCN(CC(=O)NC(=O)NCc1ccccc1)CC(=O)Nc1ccc(F)c(F)c1F | / | / | 3% | / | / | /
CC1CCN(S(=O)(=O)c2ccc3c(c2)N(CC(=O)NCCN2C(C)CCCC2C)C(=O)CS3)CC1 (centres undefined) | -5 | 0% | 2% | 8% | / | 1
Cc1ccc(-n2[nH]c(C)c(C=Nc3cc(C)ccn3)c2=O)cc1 | -3 | 5% | 5% | -20% | -6% | 8
O=C(CSc1oc(-c2ccccc2)nc1S(=O)(=O)c1ccc(Br)cc1)c1ccccc1 | / | ? | -19% | / | / | /
CCOc1ccccc1CNc1ncnc2c1nc1n2CCCC1 | / | 0% | -7% | / | / | /
Cc1ccc2oc(=O)c(/C=C(\O)C(C)(C)C)nc2c1 | 28 | -8% | 12% | 2% | -25% | 10
CCCCSc1nc(NCc2ccco2)c2c3c(sc2n1)COC(C)(C)C3 | 70* | ? | -8% | 3% | -7% | 44*
COc1ccc(C(=O)N2CCCCCC2)cc1OC1CCN(C(C)=O)CC1 | -3 | 0% | 8% | 6% | 1% | 5
O=C(OCc1ccccn1)c1ccc(COc2ccc3ccccc3c2)o1 | 66* | ? | 1% | 5% | 1% | 45*
CCNc1ncc2nc(-c3ccc(OC)cc3)c(=O)n(Cc3cccc(OC)c3)c2n1 | / | / | -4% | / | -4% | /
COc1cc(-c2nc3ccccc3s2)ccc1O | 80* | -2% | -8% | ? | 7% | 45*
Cc1ccc(CN2C(=O)CCC2C(=O)NCc2ccc(F)cc2)cc1 (centres undefined) | -17 | 7% | -6% | -4% | 5% | -4
O=c1[nH]c(O)c(/C=C2\C=Nc3ccccc32)[nH]1 | 13 | -5% | 2% | -1% | 1% | 18*
Cc1cc(C)cc(Nc2ccc(C(=O)O)cc2N)c1 | 48* | -6% | -10% | -1% | 2% | 52*
COc1ccc(CCNc2oc(/C=C/c3ccc(OC)c(OC)c3)nc2C#N)cc1 | / | 2% | -3% | / | / | /
